# PubChem BioAssay (Tox21)
# Where “and” joins values, the source holds several entries; their conditions need not be identical. Equal entries are not always repeated. Records with an inconclusive call do not appear. Where a structure was tested more than once in an assay, its records may differ in their call. Calls of active or inactive are those of the source. The call rests on the fitted dose curve; in most records, active means well fitted activation curve with a large enough effect in the repeat runs; inconclusive means weak or mixed curves; inactive means flat fitted curve, though single readings scatter.
# Test: A CellTox Green Cytotoxicity Assay to monitor cytotoxicity in HepG2 cells - 16 hour (AID 1224876); further: nearly all actives have a fitted effect of over 45% in size
# Settings: CellTox Green fluorescence; series mostly up to 76.8 µM; cytotoxicity increase: at the top concentration
# Text: National Center for Advancing Translational Sciences [NCATS]
# NIH Chemical Genomics Center [NCGC]
# U.S. Environmental Protection Agency [EPA]
# National Institutes of Environmental Health Sciences [NIEHS]
# National Toxicology Program [NTP]
# Cell-based models are critical for drug discovery. Determining the natural cytotoxic effects resulting from test compounds is an essential research activity. A CellTox Green Cytotoxicity Assay to monitor cytotoxicity in real time of continues cell culture during 40 hours of the compound treatment was used to screen Tox21 10K library compounds in HepG2 cells. CellTox Green Cytotoxicity Assay is a nonlytic, homogeneous, biofluorescent method to measure cytotoxicity in cell culture after experimental manipulation. The assay system uses a proprietary asymmetric cyanine dye that is excluded from viable cells but preferentially stains the dead cell's DNA. […] Viable cells produce no appreciable increases in fluorescence. Therefore, the fluorescence signal produced by the binding interaction with dead cell DNA is proportional to cytotoxicity.
# The mixture of HepG2 cell suspension and reagents were dispensed at 600cells/6 ul/well in 1536-well tissue culture treated black solid bottom plates using a Multidrop dispenser. After the assay plates were incubated at a 37 C/5% CO2 incubator for 5 hours, 23 nL of compounds dissolved in DMSO, positive and negative controls was transferred to the assay plate by a pintool work station. The plates were incubated at 37 C for 40 hours. The fluorescence intensity were measured at 0h, 8h, 16h, 24h, 32h and 40h time points using ViewLux plate reader during compound treatment.
# On the % scale 0 is the no-effect control and ±100 the full control effect; potency means the concentration at half of the fitted maximal effect.
SMILES,Potency,cytotoxicity increase
CC[C@H](c1ccc(O)cc1)[C@@H](CC)c1ccc(O)cc1,49 µM (active),
CN(C)C(=O)C1(N2CCCCC2)CCN(CC[C@@]2(c3ccc(Cl)c(Cl)c3)CN(C(=O)c3ccccc3)CCO2)CC1,40.8 µM (active),
CCCCc1oc2ccc(NS(C)(=O)=O)cc2c1C(=O)c1ccc(OCCCN(CCCC)CCCC)cc1,21.3 µM (active),
Cc1oc(-c2ccccc2)nc1CCC(=O)c1ccc(CC2SC(=O)NC2=O)cc1 (stereo not given),,-19% [at 35.3 µM] (inactive)
Cc1cc(O)c(C(C)(C)C)cc1C(C)(C)C,21.9 µM (active),
O=C(OCC1CO1)C1CCCCC1C(=O)OCC1CO1 (stereo not given),,-7.65% (inactive)
Oc1c(Cl)cc(Cl)c2cccnc12,,14.7% [at 35.3 µM] (inactive)
CCCCCCCCS(=O)C(C)Cc1ccc2c(c1)OCO2 (stereo not given),,8.84% (inactive)
O=C1CCCc2c1cc1ccc3cccc4ccc2c1c34,,1.01% (inactive)
CCCCCCCCOc1ccccc1C(=O)Nc1ccc(C(=O)OCC[N+](C)(CC)CC)cc1,23.9 µM (active),
CCCC(=O)OC[C@@H](OC(=O)CCC)[C@@H](OC(=O)CCC)[C@H](Cn1c2nc(=O)[nH]c(=O)c-2nc2cc(C)c(C)cc21)OC(=O)CCC,19 µM (active),
[Cl][Bi]([Cl])([c]1ccccc1)([c]1ccccc1)[c]1ccccc1,10.9 µM (active),
Nc1nc2ccccc2n1Cc1ccc(F)cc1,,21.9% [at 35.3 µM] (inactive)
Oc1cccc2cc3cccc(O)c3c(O)c12,,-8.49% (inactive)
OCCCCCCCCCCCCBr,,6.45% (inactive)
OCc1c[nH]c2ccccc12,,-1.98% (inactive)
Cc1ccc(O)c(C(C)(C)C)c1,38.8 µM (active) and 34.7 µM (active),
CC(C)(C)c1ccc(C(=O)CCCN2CCC(OC(c3ccccc3)c3ccccc3)CC2)cc1,23.9 µM (active),
CNC(=O)c1ccccc1,,2.29% (inactive)
Nc1c2ccccc2nc2ccccc12,inactive and 13.4 µM (active),

SMILES,Potency,cytotoxicity increase
CCCCCCCCCCC=O,,-8.1% (inactive)
CO[Si](CCCNc1ccccc1)(OC)OC,,-1.24% (inactive)
O=C1C=CC(=O)N1,25.2 µM (active),
Cc1cccc(S(=O)(=O)O)c1C,,0.137% (inactive)
O=c1[nH]sc2ccccc12,34.7 µM (active),
Cc1cccc(N(C)C(=S)Oc2ccc3c(c2)C2CCC3C2)c1 (stereo not given),,3.18% [at 35.3 µM] (inactive)
O=C(Nc1cccc(C(F)(F)F)c1)c1cc(Br)cc(Br)c1O,,5.97% (inactive)
O=C(O)c1ccc(Cl)c(Cl)c1,,-7.7% (inactive)
Cc1c(C)c2c(c(C)c1OC(=O)CCC(=O)O)CC[C@@](C)(CCC[C@H](C)CCC[C@H](C)CCCC(C)C)O2,,-2.61% (inactive)
CC(C)c1ccc2c(c1)CC[C@H]1[C@](C)(CN)CCC[C@]21C,19.5 µM (active),
CCC(Cl)C(Cl)C(Cl)CC(Cl)C(Cl)C(C)Cl (stereo not given),,-25.1% (inactive)
Cc1cc(=O)oc2cc(N(C)C)ccc12,,0.718% (inactive)
O=S1(=O)CC(Cl)(Cl)C(Cl)(Cl)C1,11 µM (active),
CCCCCCCCCCn1cc[n+](CCCCCCCCCC)c1C,21.9 µM (active),
CN1CCN(CCC(=O)N2c3ccccc3Sc3ccc(C(F)(F)F)cc32)CC1,10.7 µM (active),
COC(=O)C1=C(C)NC(C)=C(C(=O)OCC(C)C)C1c1ccccc1[N+](=O)[O-] (stereo not given),,0.248% [at 35.3 µM] (inactive)
CCCCN(CCCC)c1ccc(C(=O)c2ccccc2C(=O)O)c(O)c1,,16.9% (inactive)
CCCCCCCCCCCCCCCC(=O)OC[C@H](O)[C@H]1OC(=O)C(O)=C1O,,-1.1% (inactive)
O=C(OC[C@H]1O[C@@H](OC(=O)c2cc(O)c(O)c(OC(=O)c3cc(O)c(O)c(O)c3)c2)[C@H](OC(=O)c2cc(O)c(O)c(OC(=O)c3cc(O)c(O)c(O)c3)c2)[C@@H](OC(=O)c2cc(O)c(O)c(OC(=O)c3cc(O)c(O)c(O)c3)c2)[C@@H]1OC(=O)c1cc(O)c(O)c(OC(=O)c2cc(O)c(O)c(O)c2)c1)c1cc(O)c(O)c(OC(=O)c2cc(O)c(O)c(O)c2)c1,,-47.1% [at 15.8 µM] (inactive)
Cc1ccc(-n2nc(C(C)(C)C)cc2NC(=O)Nc2ccc(OCCN3CCOCC3)c3ccccc23)cc1,,-14.7% [at 35.3 µM] (inactive)
